Most compounds without a hit are left out; they make up all but 1.6% or so of the library.
Mtb hypoxia inh – reduces hypoxia-regulated biosensor signal in M. tuberculosis | M. tuberculosis hypoxia-regulated fluorescent reporter, fluorescence | fluorescence inhibition, % (concentration not given with the values) | hit rate 0.1% among 300,000 | AID 1159583; in the data active means fluorescence inhibition mostly above about 23%, no sharp cut-off; inactive means mostly below about 17%
BJeLR viability – kills HRASV12-expressing BJeLR cells; hit rate 0.17% among 300,000; inhibition, % (concentration not given with the values); BJeLR (HRASV12) viability, CellTiter-Glo ATP luminescence, 48 h; in the data active means inhibition above about 50%
ugtP null kill – compounds lethal to S. aureus RN4220 ugtP deletion mutant | OD600 growth, 16 h | growth inhibition, % (no concentration beside the values) | hit rate 0.54% among 330,000; in the data active means growth inhibition above about 68%
RecA intein inh – Mtb RecA intein splicing inhibition. inhibition, % (no concentration beside the values). hit rate 0.75% among 290,000. P9WHJ3. cell-free RecA intein splicing, fluorescence. AID 2221; in the data active means inhibition above about 30%
Target sequence (P9WHJ3 whole entry, looked up): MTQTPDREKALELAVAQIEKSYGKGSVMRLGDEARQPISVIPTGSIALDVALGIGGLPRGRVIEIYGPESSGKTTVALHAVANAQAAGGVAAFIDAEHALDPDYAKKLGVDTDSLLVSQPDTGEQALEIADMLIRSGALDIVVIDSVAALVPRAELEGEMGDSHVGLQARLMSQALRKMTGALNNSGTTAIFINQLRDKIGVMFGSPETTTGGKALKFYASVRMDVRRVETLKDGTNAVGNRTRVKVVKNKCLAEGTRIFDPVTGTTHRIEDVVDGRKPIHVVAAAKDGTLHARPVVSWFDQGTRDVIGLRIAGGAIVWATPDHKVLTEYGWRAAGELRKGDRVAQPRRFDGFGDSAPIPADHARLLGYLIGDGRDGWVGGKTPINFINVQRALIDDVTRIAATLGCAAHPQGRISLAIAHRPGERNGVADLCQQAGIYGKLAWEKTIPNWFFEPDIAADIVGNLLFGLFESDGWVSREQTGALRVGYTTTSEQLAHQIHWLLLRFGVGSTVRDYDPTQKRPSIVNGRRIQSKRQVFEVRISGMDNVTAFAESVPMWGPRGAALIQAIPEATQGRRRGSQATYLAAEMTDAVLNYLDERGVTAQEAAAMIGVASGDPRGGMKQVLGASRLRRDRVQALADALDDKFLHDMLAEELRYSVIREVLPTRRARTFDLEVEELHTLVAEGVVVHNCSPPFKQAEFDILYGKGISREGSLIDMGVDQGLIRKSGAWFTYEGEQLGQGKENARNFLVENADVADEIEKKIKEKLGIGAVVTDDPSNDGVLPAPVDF
CCHF vOTU inh – CCHFV vOTU protease inhibition; hit rate 0.55% among 370,000; inhibition, % at 11.5 µM; Pep-AMC fluorescence; in the data active means inhibition above about 30%
RN4220 kill – kills Staphylococcus aureus RN4220; S. aureus RN4220 growth, OD600, 16 h; inhibition, % (test concentration not listed); hit rate 0.33% among 330,000; AID 1259311; in the data active means inhibition above about 85%
GFP chromo cs – counter-screen GFP chromophore formation inhibition; AID 434968; hit rate 83% among 2,100; cell-free GFP chromophore formation, fluorescence; shares compounds with RecA intein inh; EC50, µM; call rule not given here
Each line names hits and unclear results; the compound was inactive in the other large screens (follow-up assays come after a bar, where shown).

[O-][N+]1=c2ccc(Nc3ccccc3)cc2=NC12CCCCC2	RecA intein inh 80 | GFP chromo cs 11
COc1cc(OC)cc(C(=O)NC(C(=O)OCC(=O)Nc2ccc(C(N)=O)cc2)C(C)C)c1 (configuration not stated)	none (no result: BJeLR viability, RecA intein inh, CCHF vOTU inh)
Cc1cc(=O)n(-c2ccccc2Cl)[nH]1	RecA intein inh 87 | GFP chromo cs 18
Cn1nnnc1N=N/C(=N/Nc1ccccc1)c1ccccc1	BJeLR viability 66.1 (no result: Mtb hypoxia inh, ugtP null kill, RN4220 kill)
N#CC(=NNc1cccc([N+](=O)[O-])c1)C(=O)c1ccc(Br)cc1	ugtP null kill 88.8, RN4220 kill 94.4 (no result: BJeLR viability, RecA intein inh, CCHF vOTU inh)
C=CCOC(=O)C1=CC(c2ccc3c(c2)OCO3)CC(OCCCCO)O1 (configuration not stated)	none (no result: BJeLR viability, RecA intein inh, CCHF vOTU inh)
COC(=O)CCS(=O)(=O)c1nc(-c2ccccc2)cc(C(F)(F)F)n1	RecA intein inh 67 (no result: CCHF vOTU inh) | GFP chromo cs 11
Cc1ccc(S(=O)(=O)NN2C(=O)/C(=C/c3ccc(F)cc3)SC2=S)cc1	ugtP null kill 88.9, RN4220 kill 84.9
C=CCOC(=O)C1=C(C)OC(N)=C(C#N)C1c1ccoc1 (configuration not stated)	none (no result: RecA intein inh)
COC(=O)C1C[C@@]2(O)C(O)C(O)C(O)CC2N1Cc1ccccc1OS(=O)(=O)c1ccc(C)cc1 (some centres not stated)	none (no result: BJeLR viability, RecA intein inh, CCHF vOTU inh)
CC(O)Cc1cn(C(CCCCNC(=O)OC(C)(C)C)C(=O)N2CCN(C(=O)OC(C)(C)C)CC2)nn1 (configuration not stated)	none (no result: BJeLR viability, RecA intein inh, CCHF vOTU inh)
Cc1[nH][nH]c(=O)c1C(c1ccc([N+](=O)[O-])cc1)c1c(C)[nH][nH]c1=O	RecA intein inh 96 | GFP chromo cs 0.69
CC(=NNC(=O)c1cnccn1)c1ccc([N+](=O)[O-])cc1	none (no result: BJeLR viability, RecA intein inh, CCHF vOTU inh)
COc1ccc(-c2cc(=O)n(-c3ccc([N+](=O)[O-])cc3)[nH]2)cc1	RecA intein inh 90 | GFP chromo cs 5.4
N#C/C(=C/c1cccn1-c1cccc(C(=O)O)c1)c1ccc(F)cc1	RecA intein inh 45 | GFP chromo cs inactive
CCOC(=O)C1C2COc3cc(OC)ccc3C2N2C(=O)N(c3cccc(Cl)c3)C(=O)[C@@]12C (some centres not stated)	none (no result: BJeLR viability, RecA intein inh, CCHF vOTU inh)
O=C(CCl)N1CCN(S(=O)(=O)c2ccc3ccccc3c2)CC1	RecA intein inh 76 | GFP chromo cs 28
Cc1cc[n+](CC[n+]2ccc(C)cc2)cc1	none
CCc1ccc(CCC(=O)Nc2ncc(Cc3ccccc3Cl)s2)o1	BJeLR viability 56.7
COC1C=CO[C@@]2(C)Oc3c(C)c(O)c4c(O)c(c(C=NN5CCN(C6CCCC6)CC5)c(O)c4c3C2=O)NC(=O)C(C)=CC=CC(C)C(O)C(C)C(O)C(C)C(OC(C)=O)C1C (some centres not stated)	ugtP null kill 98.2, RN4220 kill 99.0 (not shown: Mtb hypoxia inh, BJeLR viability, RecA intein inh, CCHF vOTU inh)
CCCc1nnc(NC(=O)c2nc(S(=O)(=O)Cc3ccc(C)cc3)ncc2Cl)s1	RecA intein inh 85 (no result: Mtb hypoxia inh, ugtP null kill, RN4220 kill) | GFP chromo cs inactive
COC(=O)[C@]12C(=O)NCC(CN1c1ccc(C(F)(F)F)cc1)N2C	none (no result: BJeLR viability, RecA intein inh, CCHF vOTU inh)
CN(C)C(=O)Oc1ccc(-c2nnco2)cc1	none (no result: Mtb hypoxia inh)
O=C(NC(=S)NC1CCS(=O)(=O)C1)c1ccccc1 (configuration not stated)	none
CC(OC(=O)c1cc(O)c2ccccc2c1O)C(=O)Nc1ccc(C(N)=O)cc1 (configuration not stated)	RecA intein inh 73, CCHF vOTU inh 86 | GFP chromo cs 5.2
C=CCOc1ccc(/C=C2\SC(=S)N(NS(=O)(=O)c3ccc(C)cc3)C2=O)cc1	ugtP null kill 87.6
O=C(CNC(=O)C1COc2ccccc2O1)N/N=C\c1ccccc1Cl (configuration not stated)	none (no result: Mtb hypoxia inh, ugtP null kill, RN4220 kill) | GFP chromo cs inactive
CCOC(=O)CCS(=O)(=O)c1nc(-c2ccccc2)cc(C(F)(F)F)n1	RecA intein inh 78 (no result: Mtb hypoxia inh, ugtP null kill, CCHF vOTU inh, RN4220 kill) | GFP chromo cs 7.2
Cc1ccc(C)c(-c2ccc(=O)n(Cc3ccc(F)cc3Cl)n2)c1	none
CC(=O)n1cc(N(C(=O)CCl)c2ccc(Cl)cc2)c2ccccc21	BJeLR viability 108, ugtP null kill 95, RecA intein inh 59 (no result: CCHF vOTU inh) | GFP chromo cs 1.3
COC(=O)[C@@]12CCCCN1C(c1ccc(-c3ccc(C(C)=O)cc3)cc1)C1C(=O)N(C)C(=O)C12 (some centres not stated)	none (no result: BJeLR viability, RecA intein inh, CCHF vOTU inh)
CC(C(=O)CC(=O)OC(C)(C)C)C(O)c1ccc(C(F)(F)F)cc1 (configuration not stated)	none (no result: BJeLR viability, RecA intein inh, CCHF vOTU inh)
COc1cccc(/C=C(/C#N)c2ccc(F)cc2)c1OCc1cccc(C(=O)O)c1	none
C#CCOCCOCCOCCNc1nc(N2CCN(C(=O)C(CCC(=O)O)n3cc(C(N)CC(C)C)nn3)CC2)nc(N2CCN(C(=O)C(C(C)CC)n3cc(C(N)COC(=O)C(F)(F)F)nn3)CC2)n1 (configuration not stated)	none (no result: BJeLR viability, RecA intein inh, CCHF vOTU inh)
O=S1(=O)CCOCC(Cc2ccccc2)N1Cc1ccccc1Br (configuration not stated)	none (no result: BJeLR viability, RecA intein inh, CCHF vOTU inh)
CC1=C(C)C(=NOS(=O)(=O)c2ccccc2)C=CC1=O	none (no result: BJeLR viability, RecA intein inh, CCHF vOTU inh)
NC(=O)C1CC2(CC(c3cccc(NC(=O)C4CCC(=O)N4)c3)=NO2)CN1C(=O)c1cc([N+](=O)[O-])cc([N+](=O)[O-])c1 (configuration not stated)	none (no result: BJeLR viability, RecA intein inh, CCHF vOTU inh)
FC(F)(F)c1nnc(-c2ccccc2)nc1Sc1ccccc1	RecA intein inh 63 (no result: Mtb hypoxia inh) | GFP chromo cs 27
O=C(C1=CC(c2coc3ccccc3c2=O)CC(OCCCCO)O1)N1CCOCC1 (configuration not stated)	none (no result: BJeLR viability, RecA intein inh, CCHF vOTU inh)
CC(=O)OCCNc1cc(SCc2ccco2)c2nonc2c1[N+](=O)[O-]	RecA intein inh 78 (no result: CCHF vOTU inh) | GFP chromo cs 11
O=Nc1c(O)c2ccccc2c2ccccc12	ugtP null kill 99.2, RecA intein inh 41.5, RN4220 kill 99.6
O=[N+]([O-])c1cc(-c2ccc(C=Nn3cnnc3)o2)cc([N+](=O)[O-])c1	Mtb hypoxia inh 43 (no result: BJeLR viability, RecA intein inh, CCHF vOTU inh)
C=CCN1C=C2C(=O)C(C)(OC(=O)c3cnc4ccccc4n3)C(=O)C=C2C=C1C=CCOC (configuration not stated)	none (no result: BJeLR viability, RecA intein inh, CCHF vOTU inh)
COc1ccccc1CN1CCSCC1	RecA intein inh 33 | GFP chromo cs 25
CCCCCOC(=O)c1ccc(OC(=O)c2cncc(Br)c2)cc1	none
CCOC(=O)CS(=O)(=O)c1nc(-c2ccccc2)cc(C(F)(F)F)n1	RecA intein inh 72 (no result: Mtb hypoxia inh) | GFP chromo cs 5.9
CCCC(=O)OCCNc1cc(SCCC(=O)OC)c2nonc2c1[N+](=O)[O-]	RecA intein inh 39 (not shown: Mtb hypoxia inh) | GFP chromo cs 18
COc1ccc2c(c1)OCC1C2N2C(=O)CN(CC3CCCO3)C(=O)[C@@]2(C)C1c1ccccc1 (some centres not stated)	none (no result: BJeLR viability, RecA intein inh, CCHF vOTU inh)
Cc1nnsc1-c1onc(C)c1C(=O)ON=Cc1ccc(Cl)cc1	none (no result: BJeLR viability, RecA intein inh, CCHF vOTU inh)
COCCCNC1=C(C#N)C(=O)NC(c2cccc([N+](=O)[O-])c2)S1 (configuration not stated)	none (no result: Mtb hypoxia inh, BJeLR viability, ugtP null kill, RecA intein inh, RN4220 kill)
CN(CCc1cnn(C)c1)C(=O)C1CCC(=O)N(CC2CCCCC2)C1 (configuration not stated)	RecA intein inh 46.1 | GFP chromo cs inactive
COc1ccc(NC2=NC(=S)N(c3ccccc3C)C23CCCCC3)cc1	none
